Results filed as inconclusive are left out. Where a call stands in place of a potency, no number is given. The source made the active and inactive calls. The call rests on the fitted dose curve; in most records, active means well fitted cell-killing curve with a large enough effect in the repeat runs; inconclusive means weak or mixed curves, or effect the other way; inactive means flat fitted curve, though single readings scatter.
Potency means the concentration at half of the fitted maximal effect.

This test can be described thus: qHTS assay to identify small molecule agonists of the constitutive androstane receptor (CAR) signaling pathway - cell viability counter screen (AID 1224836). Further: nearly all actives have a fitted effect of over 45% in size. The conditions noted are these: HepG2-CYP2B6-hCAR viability, CellTiter-Fluor, 23 h, PK11195 added to every well; series mostly up to 92.4 µM. The text has this: U.S. Tox21 Program National Center for Advancing Translational Sciences [NCATS] NIH Chemical Genomics Center [NCGC] U.S. Environmental Protection Agency [EPA] National Institutes of Environmental Health Sciences [NIEHS] National Toxicology Program [NTP] U.S. Food and Drug Administration [FDA] Tox21 Assay Overview: The constitutive androstane receptor (CAR) is a nuclear receptor which regulates multiple drug metabolizing enzymes (DMEs) and transporters. Activating CAR will generally increase the transcription and subsequent translation of CYP2B6 and CYP3A4. These two DMEs represent about 50% of the drug metabolizing potential in the body. […] Recently, there have also been studies performed indicating CARs role in energy metabolism and cancer therapy. Therefore, inducing CARs activity could have a potential effect on diabetes and cancer. Identifying environmental toxins and compounds which modulate CAR, through the use of the Tox21 10K compound collection, will be an important step in determining the toxicity and potential therapeutic effects these factors will have on the human body. To differentiate true CAR agonists from cytotoxic substances, the assay is multiplexed with a cell viability assay.
Tox21 Assay Protocol Summary: A double-stable (hCAR and CYP2B6-2.2kb) transfected cell line, derived from human hepatoma (HepG2) cells, was utilized for the duration of the quantitative high-throughput screens. The HepG2-CYP2B6-hCAR cells were dispensed at 2500 cells/4 uL/well in 1536-well white solid bottom plates using a Multidrop Combi. After the assay plates were incubated at 37 C/5% CO2 for 4 hrs, 23 nL of compounds at 15 concentrations (from 5-48 columns) or positive control (from 1 to 4 columns) were transferred to the assay plates using a Pintool station. One uL of PK11195 (final concentration = 0.75 uM) was added, using a Flying Reagent Dispenser, inside each well. After a 23 hr incubation period at 37 C/5% CO2, 1 uL of CellTiter-Fluor reagent was added into each well of the assay plates using a Flying Reagent Dispenser. The fluorescence intensity in the plates was then measured using a ViewLux plate reader.
As for `CN1[C@@H]2CC[C@H]1CC(O)C2` (stereo not given in full), the Potency result is “inactive”. The result for `CCCCCCCc1ccc(O)cc1` reads “inactive”; that for `O=[N+]([O-])[O-].[Tl+]`, “inactive”. The result for `CCOC(=O)CCN(SN(C)C(=O)Oc1cccc2c1OC(C)(C)C2)C(C)C` reads “inactive”; that for `CCCC[N+]1(C)CCCC1` (tested in a mixture with another compound), “inactive”; that for `c1csc(-c2ccc(-c3cccs3)s2)c1`, “inactive”. Consider `CCn1cc[n+](C)c1` (tested in a mixture with another compound), for which the Potency result is “inactive”.

For `O=C1C2(Cl)C3(Cl)C4(Cl)C(Cl)(Cl)C5(Cl)C3(Cl)C1(Cl)C5(Cl)C24Cl` (stereo not given), the Potency is 60.1 µM (active). The result for `CCOP(=O)(Sc1ccccc1)Sc1ccccc1` reads “inactive”; that for `COP(=S)(OC)Oc1ccc([N+](=O)[O-])c(C)c1`, “inactive”.

`C=CC(=C)C`: the Potency entry was “inactive”. The result for `CCN1CCC2(CC1)COc1cc3c(cc12)N(C(=O)c1ccc(-c2ccc(-c4nnc(C)o4)cc2C)cc1)CC3` reads 44.8 µM (active); that for `O=C(Nc1ccc(F)cc1F)c1cccnc1Oc1cccc(C(F)(F)F)c1`, “inactive”. The result for `NC(=O)C(Cl)Cl` reads “inactive”; that for `O=C(Cl)c1ccccc1F`, “inactive”; that for `CN`, “inactive”. The entry for `CN1C2CCC(C)(C)C1CC(OC(=O)C(O)(c1cccs1)c1cccs1)C2` (stereo not given) is “inactive”; for `O=C(CCCCl)c1ccc(F)cc1` it is “inactive”; for `CCCCN(CCCC)C(=S)[S-].CCCCN(CCCC)C(=S)[S-].[Ni+2]` it is “inactive”. Take `CC(C)C(Nc1ccc(C(F)(F)F)cc1Cl)C(=O)OC(C#N)c1cccc(Oc2ccccc2)c1` (stereo not given): the Potency entry is “inactive”. The entry for `Brc1ccc(Oc2ccc(Br)cc2Br)c(Br)c1` is “inactive”; for `CCOC(=O)Cc1ccccc1` it is “inactive”; for `CC(=O)[O-].CC(=O)[O-].O.O.O.[Pb+2]` it is “inactive”.

Take `[Cl-].[Cl-].[Cl-].[Yb+3]`: the Potency result is “inactive”.

As for `Cc1ccn2nc(S(=O)(=O)Nc3c(F)cccc3F)nc2n1`, the Potency result is “inactive”.

Consider `CCCCC(CC)COC(=O)OOC(C)(C)C` (stereo not given), for which the Potency entry is “inactive”. The result for `Nc1ccc(Cl)cc1C(=O)c1ccccc1F` reads “inactive”; that for `O=[N+]([O-])c1cccc2cccc([N+](=O)[O-])c12`, “inactive”; that for `C=CCBr`, “inactive”. With `O=[N+]([O-])c1ccccc1-c1ccccc1`, the Potency entry was “inactive”. The entry for `C[C@]12C/C(=C/O)C(=O)C[C@@H]1CC[C@@H]1[C@@H]2CC[C@@]2(C)[C@H]1CC[C@]2(C)O` is “inactive”; for `C#CC1(O)CCCCC1` it is “inactive”; for `C[C@H]1[C@H](c2ccc(Cl)cc2)SC(=O)N1C(=O)NC1CCCCC1` it is “inactive”.

As for `[F][Sn]([c]1ccccc1)([c]1ccccc1)[c]1ccccc1`, the Potency is 1.09 µM (active).

Consider `COCCC#N`, for which the Potency result is “inactive”.

`C#CCO`: the Potency result was “inactive”. The result for `O=C(NC(=O)c1c(F)cccc1F)Nc1ccc(Oc2ccc(C(F)(F)F)cc2Cl)cc1F` reads “inactive”; that for `CC(C)N(C(=O)SC/C(Cl)=C/Cl)C(C)C`, “inactive”; that for `CC(Cc1ccc(O)cc1)NCC(O)c1cc(O)cc(O)c1` (stereo not given), “inactive”. Consider `CC(Cl)CCl` (stereo not given), for which the Potency result is “inactive”.

Values taken from PubChem BioAssay (Tox21).
